The list is not random: actives were taken first. Their share in the collection is about 1.8%.
Imprint erasure = induces erasure of genomic imprints in mouse ES cells; Potency, µM (series often up to 60.7 µM), for the others: top-dose activity change, positive = activation, actives largely listed as activators; AID 1948; mouse ES Peg3-LacZ reporter, beta-gal luminescence, 40 h; 110,000 tested, 0.02% active
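Readout: BetaGlo luminescence (5 min, room temp) for LacZ from the normally silent maternal Peg3 allele in female Peg3LacZ-Neo ES cells. Cells 300/well, 40 h, 37C, 5% CO2. Data normalized per plate to negative controls.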
p53ts 32C tox = cytotoxicity in p53ts cells at permissive temperature; AID 924; Potency, µM (titrated, usually from 46.1 µM), without a hit: at the top dose activity change, negative = cytotoxicity, most hits filed as cytotoxic; 130,000 tested, 0.93% active; H1299-p53A138V at 32C, ATP luminescence viability, 24 h;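 note: 0% = DMSO and -100% = full killing by reference compound; nearly all actives have a fitted effect of over 55% in size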
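Viability by ATPlite luminescence after 24 h compound treatment (up to 46 uM) at the permissive 32C. Cells are H1299 carrying p53 A138V. Scale runs from DMSO basal to 100 uM tamoxifen as full kill; AC50 from Hill fits.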
p53ts 39C tox = kills p53ts cells at the nonpermissive temperature | H1299-p53A138V viability at 39C, ATP luminescence, 24 h | 130,000 tested, 1.5% active | Potency, µM (top dose mostly 46.1 µM), inactives show at the highest dose activity change, negative = cell killing, most hits filed as cytotoxic; note: % is set by controls: 0 for no effect and ±100 for the full control effect; nearly all actives have a fitted effect of over 55% in size
IkB signaling = suppresses IkB signaling in ABC-DLBCL reporter cells; ABC-DLBCL IkBa-CBG/CBR dual luciferase ratio, 4 h; response scale: scaled: untreated 0%, proteasome inhibitor 100%; Potency, µM (highest dose often 57.1 µM), for inactives: top-dose IkBa stabilization activation; 110,000 tested, 0.04% active; active = well fitted curve in the direction sought with a large enough effect in the signal ratio, not every such curve was filed as active; inconclusive = small, poorly fitted or top-dose-only effect, or a change in a side signal; the % refers to the signal ratio;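 note: the direction sought is a rising ratio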
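Luminescence ratio of IκBα-fused green versus native red beetle luciferase in OCI-Ly3 cells, 4 h post-doxycycline with compound; red signal alone, scaled from basal (0%) to zero light (-100%), flagged nonspecific or cytotoxic effects.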
Starred values were filed as active, the others as inactive; ? = inconclusive; . = no result given; [ ] = remark or other dose. Unless noted, calls come from the whole dose curve; as a rule, active = well fitted curve in the direction sought with a large enough effect; inconclusive = small, poorly fitted or top-dose-only effect, or another doubt; inactive = no such curve, though single readings can be large; an effect the other way counts as inactive or inconclusive. Potency is the fitted concentration of half-maximal effect.

SMILES	Imprint erasure	p53ts 32C tox	p53ts 39C tox	IkB signaling
O=C(CN1CCSC1=NCc1ccccc1)c1ccccc1	.	.	-4%	.
CC(=O)N1CCC2(CC1)CCN(c1ccc(-c3ccccc3)cc1)CC2	.	-15%	-18%	8%[11.4 µM]
Cc1ccc2scc(N3CCC(C)CC3)c(=O)c2c1	-2%[10.9 µM]	?	?	25%
Cc1cccc(-c2nnc(NC(=O)c3ccc(Cl)cc3)o2)c1	1%	6%	?	7.9µM*
Oc1cc(O)cc(/C=C\c2ccc(O)c(O)c2)c1	.	13µM*	?	3%
COc1cccc(-c2cn3nc4c(nc3n2)CCCC4)c1	-94%	5µM*	5µM*	?
O=S(=O)(O)[C@@H](c1ccccc1)[C@@H](O)c1ccccc1	.	8%[9.22 µM]	-4%[9.22 µM]	0%[11.4 µM]
CCc1ccc2nc(N3CCC(C(=O)NCCC(C)C)CC3)sc2c1	-13%[10.9 µM]	?	16µM*	?
O=S(=O)(c1ccccc1)c1nc(-c2ccc(F)cc2)oc1N1CCCCCC1	-21%[10.9 µM]	5%	12%	?
Cc1ccc(C)c(N2CCN(CCCNC(=O)c3nnc(Cc4ccc(F)cc4Cl)o3)CC2)c1	-14%[10.9 µM]	-9%	?	?
COc1ccc(CCNC(=O)C2(c3cccs3)CCOCC2)cc1	-9%[10.9 µM]	-5%	-2%	1%
N#Cc1c(/N=C/c2cccs2)sc2c1CCCCC2	-56%	7.9µM*	10µM*	6%
O=C(CCS(=O)(=O)c1nc(-c2ccc3c(c2)OCO3)cc(C(F)(F)F)n1)Nc1ccc(F)cc1F	?	-24%	32%	?
CCOc1ccc(-c2cc(C(=O)NCCCN3CCN(CC)CC3)c3ccccc3n2)cc1	-14%	13µM*	13µM*	-1%
Cc1ccccc1NC(=O)c1ccc(Cl)c(S(=O)(=O)N2CCCCCC2)c1	-19%[10.9 µM]	?	-16%	?
O=C(Nc1nc2ccc(F)cc2s1)c1nc(S(=O)(=O)Cc2ccccc2F)ncc1Cl	-67%[10.9 µM]	10µM*	5µM*	-3%
CN(C)c1ccc(-c2cc(NCc3cccnc3)ncn2)cc1	-41%	?	7.9µM*	0%[11.4 µM]
Cc1cc(C)cc(Nc2cc(C(=O)NCCCN(C)C3CCCCC3)c3ccccc3n2)c1	-11%[10.9 µM]	?	7.9µM*	?
C/C(=C\CNc1ncnc2c1ncn2[C@@H]1O[C@@H](CO)[C@@H](O)[C@H]1O)CO	.	.	.	0%[11.4 µM]
O=C(c1cc(-c2ccc(Cl)cc2Cl)on1)N1CCOCC1	-63%	3.2µM*	10µM*	3%
O=[N+]([O-])c1ccc(O)c(/C=N/Nc2ccccn2)c1	.	-22%	5.6µM*	.
Cc1csc2nc(-c3cccc(NC(=O)c4ccccc4Cl)c3)cn12	-2%[10.9 µM]	-21%	?	-1%
CC(=O)c1ccc(S(=O)(=O)Nc2cccc(-c3ccc(N4CCCC4)nn3)c2)cc1	-6%[10.9 µM]	-11%	?	?
COc1ccc(Nc2c3c(nc4ccc(NC(=O)/C=C/c5cccc(OC)c5OC)cc24)CCCC3)cc1OC	-34%[10.9 µM]	10µM*	10µM*	?
COc1cc2c(C=O)c3c4c(cc(OC)c(OC)c4c2cc1OC)CCN3C	-19%	?	16µM*	.
SMILES	Imprint erasure	p53ts 32C tox	p53ts 39C tox	IkB signaling
COc1ccc(OCc2ccc(C(=O)N3CCOCC3)cc2)cc1	.	-19%	9%	.
Cc1ccc(C)c(CN2C(=O)c3ccccc3S(=O)(=O)c3ccc(C(=O)NCCCN4CCCC(C)C4)cc32)c1 (stereo not given)	-17%[10.9 µM]	-1%	?	?
O=C(NCCc1ccccc1Cl)c1ccc(Cn2c(=O)c3cccn3c3cccnc32)cc1	?	10µM*	?	5%
Nc1nc2ccc(N3CCOCC3)cc2s1	-43%	4µM*	4µM*	-2%
COc1ccc(-c2noc(-c3cccc(OC)c3OC)n2)cc1	-3%[10.9 µM]	13µM*	?	?
COc1ccc(OCCn2cc(C(=O)c3ccco3)c3ccccc32)cc1	-6%[10.9 µM]	4%	-18%	?
Cc1cccc(-n2ncc3c(NC(C)C)ncnc32)c1	-34%	13µM*	16µM*	?
Cc1ccc(CSc2nc3ccncc3n2Cc2nc(-c3ccccc3C)oc2C)cc1	-9%[10.9 µM]	13µM*	7.9µM*	3%
Cc1ccc(CCNC(=O)c2ccc3c(c2)nc2n3CCOC2)cc1	12%[10.9 µM]	-10%	-17%	0%
Cc1cc(C)c(S(=O)(=O)Nc2ccc(-c3ccc(N4CCCCC4)nn3)cc2)c(C)c1	-16%[10.9 µM]	?	7.9µM*	?
COc1ccccc1CNc1nc(-c2ccc(C(=O)N(C)C)cc2)nc2ccccc12	-26%	1%	-10%	-4%[11.4 µM]
Cc1ccc(N2C(=O)CSC23C(=O)N(CC(=O)NCc2ccccc2)c2ccccc23)cc1 (stereo not given)	-9%[10.9 µM]	2%	-7%	?
Nc1ccc(S(=O)(=O)NCCS(=O)(=O)O)cc1	-5%[10.9 µM]	5%[9.22 µM]	3%[9.22 µM]	3%[11.4 µM]
CCC1=C2CC[C@H]3C(=O)N(c4ccccc4)C(=O)[C@H]3[C@H]2[C@@]2(C)C(=O)N(Cc3ccccc3)C(=O)N2C1=O	-6%	7%	9%	.
CN(Cc1ccco1)c1ccnc(-c2cccc(NS(C)(=O)=O)c2)n1	-8%	-26%	?	1%[11.4 µM]
CN(C)CCN(Cc1ccco1)C(=O)c1cc2c(s1)-c1ccccc1OC2	-21%[10.9 µM]	-9%	13µM*	-1%
c1ccc(-c2ccc(N3CC4(CCNCC4)C3)cc2)cc1	.	20µM*	16µM*	30%[11.4 µM]
Cc1ccc2nc(-c3c[nH]c4ccccc34)c(Nc3ccccc3C)n2c1	-9%[10.9 µM]	-1%	6%	?
COc1ccc(OC)c(NC(=O)Cn2ncc3c2-c2ccccc2OC3)c1	-3%[10.9 µM]	-3%	15%	0%
CCOC(=O)c1cccc(NC(=O)c2cc3cc4cc(OC)ccc4nc3s2)c1	-12%[10.9 µM]	2%	-22%	?
Fc1ccc(-c2nnc(-c3ccc(Cl)cc3Cl)o2)cc1	-50%	5µM*	13µM*	?
COc1ccc2[nH]cc(CCNc3nc(-c4ccc(N(C)C)cc4)nc4ccccc34)c2c1	-42%	10µM*	13µM*	-7%[11.4 µM]
COCCn1c(C)cc(C(=O)CSc2ccc(NC(C)=O)cc2)c1C	-35%	?	13µM*	1%
COc1ccccc1-c1nccc(NCc2cccs2)n1	-15%	-6%	-25%	0%[11.4 µM]
CCOc1ccc(C(=O)Nc2onc3c2CCCC3)cc1	-40%[10.9 µM]	6.3µM*	16µM*	3%

Bioassay records as filed in PubChem BioAssay.
